Consider 40 compounds from PubChem BioAssay (NCATS).

Records with an inconclusive call do not appear. Active and inactive are the calls of the source. Calls come from the whole dose curve; as a rule, active = well fitted inhibition curve with a large enough effect; inconclusive = small, poorly fitted or top-dose-only effect; inactive = flat fitted curve, though single readings scatter.
% is set by controls: 0 for no effect and ±100 for the full control effect.

Ubiquitin carboxyl-terminal hydrolase 1 (Homo sapiens), sequence (O94782 whole entry, looked up): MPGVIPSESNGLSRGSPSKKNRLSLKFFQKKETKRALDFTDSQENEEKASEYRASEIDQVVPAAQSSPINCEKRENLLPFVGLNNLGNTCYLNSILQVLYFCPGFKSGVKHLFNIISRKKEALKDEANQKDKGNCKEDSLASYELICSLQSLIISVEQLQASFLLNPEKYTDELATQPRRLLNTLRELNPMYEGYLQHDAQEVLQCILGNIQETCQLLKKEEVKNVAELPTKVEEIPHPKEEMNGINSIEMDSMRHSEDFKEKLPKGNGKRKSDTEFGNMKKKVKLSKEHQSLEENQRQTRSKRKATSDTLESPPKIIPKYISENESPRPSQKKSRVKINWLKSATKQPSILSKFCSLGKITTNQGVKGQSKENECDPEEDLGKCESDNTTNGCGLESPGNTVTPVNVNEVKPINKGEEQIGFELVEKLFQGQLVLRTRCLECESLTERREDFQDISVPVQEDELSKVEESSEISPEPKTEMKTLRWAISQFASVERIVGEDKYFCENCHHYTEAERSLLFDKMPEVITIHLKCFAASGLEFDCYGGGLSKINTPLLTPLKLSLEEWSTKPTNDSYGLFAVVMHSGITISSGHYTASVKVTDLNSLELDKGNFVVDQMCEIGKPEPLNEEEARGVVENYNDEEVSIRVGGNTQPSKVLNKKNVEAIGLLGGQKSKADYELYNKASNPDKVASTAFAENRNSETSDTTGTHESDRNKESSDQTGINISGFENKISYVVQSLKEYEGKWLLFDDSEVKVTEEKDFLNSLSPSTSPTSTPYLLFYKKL

The experiment has as its target Ubiquitin carboxyl-terminal hydrolase 1 (Homo sapiens) (UniProt O94782). In words: Inhibitors of USP1/UAF1: Pilot qHTS (AID 504865).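 Note: rhodamine fluorescence freed from ubiquitin-rhodamine substrate followed over time; top concentration of the series differs between compounds; nearly all actives have a fitted effect of over 35% in size.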 To be noted: purified USP1/UAF1, Ub-rhodamine cleavage fluorescence; series mostly up to 114 µM; activity change, negative = inhibition: at the top concentration. An excerpt: Deubiquitinating enzymes (DUBs) are a class of enzymes that can cleave isopeptide bond formed between the C-terminal carboxylate of ubiquitin and a lysine side-chain amino group on the target protein. Among them, ubiquitin specific proteases (USPs) constitute the largest DUB family. Human USPs are emerging as promising targets for pharmacological intervention because of their connection to a number of human diseases, including prostate, colon and breast cancer (1, 2), pediatric acute lymphoblastic leukemia (3), and familial cylindromatosis (4). The advantage of inhibiting USPs lies in the potential specificity of therapeutic intervention that can lead to better efficacy and reduce nonspecific side effects.
In a collaboration between the University of Delaware and the NIH Chemical Genomics Center, a high-throughput screen assay was developed to screen for USP1/UAF1 inhibitors. This miniaturized assay has a fluorescent read-out and is used to screen the NIH Molecular Libraries Small Molecule Repository (MLSMR) in order to identify a small molecule that inhibits USP1.
NIH Chemical Genomics Center [NCGC]
NIH Molecular Libraries Probe Centers Network [MLPCN]
Assay Submitter (PI): Zhihao Zhuang, University of Delaware
1. Priolo, C., et al. (2006) The isopeptidase USP2a protects human prostate cancer from apoptosis. Cancer Res 66, 8625-8632
2. Popov, N., et al. (2007) The ubiquitin-specific protease USP28 is required for MYC stability. Nat Cell Biol 9, 765-774
3. De Pitta, C., et al. (2005) A leukemia-enriched cDNA microarray platform identifies new transcripts with relevance to the biology of pediatric acute lymphoblastic leukemia. Haematologica 90, 890-898
4. Kovalenko, A., et al. (2003) The tumour suppressor CYLD negatively regulates NF-kappaB signalling by deubiquitination. Nature 424, 801-805
3 microliters of reagents (buffer in columns 3 and 4 as negative control and 1nM USP1/UAF1 complex in columns 1, 2, and 5-48) are dispensed into Greiner black solid bottom 1536-well assay plates. Compounds are then transferred via Kalypsys pin tool equipped with 1536-pin array (10nl slotted pins, V&P Scientific, San Diego, CA). Following an incubation step of 15 min at room temperature, 1ul of Ub-Rho substrate (150nM final concentration) is added to initiate the reaction. The plates are immediately centrifuged at 1000 rpm for 15 seconds, and subsequently transferred to a ViewLux high-throughput CCD imager (PerkinElmer) wherein kinetic measurements of fluorescence are acquired using 480 nm excitation/540 nm emission filter set (6 reads every 60 seconds, see Table 1). All reagents are diluted in an assay buffer consisting of 50mM HEPES (pH 7.8), 0.5mM EDTA, 0.1 mg/ml BSA, 1mM TCEP, and 0.01% Tween-20.
`CN1CCC(OC(c2ccccc2)c2ccccc2)CC1`: the Potency result was “inactive”.
As to `CCOCCn1c(N2CCCN(C)CC2)nc2ccccc21`, the “activity change, negative = inhibition” value was 2.03% (inactive).
With `Nc1nc(-c2ccccc2)c(Br)c(=O)[nH]1`, the “activity change, negative = inhibition” value is -4.01% (inactive).
On the same count and under the same terms, next, `CN1CCN(C2=Nc3cc(F)ccc3Cc3ccccc32)CC1`: -9.72% (inactive); `Cc1cc(C)cc(OCC2CNC(=O)O2)c1` (stereo not given): -0.999% (inactive); `Cc1ccc(-c2ncc(Cl)cc2-c2ccc(S(C)(=O)=O)cc2)cn1`: -7.95% (inactive).
As for `Nc1nc(N)c(-c2ccccc2)s1`, the “activity change, negative = inhibition” value was -6.78% (inactive).
As for `OC[C@H]1O[C@@H]2O[C@H]3[C@H](O)[C@@H](O)[C@@H](O[C@H]4[C@H](O)[C@@H](O)[C@@H](O[C@H]5[C@H](O)[C@@H](O)[C@@H](O[C@H]6[C@H](O)[C@@H](O)[C@@H](O[C@H]7[C@H](O)[C@@H](O)[C@@H](O[C@H]8[C@H](O)[C@@H](O)[C@@H](O[C@H]1[C@H](O)[C@H]2O)O[C@@H]8CO)O[C@@H]7CO)O[C@@H]6CO)O[C@@H]5CO)O[C@@H]4CO)O[C@@H]3CO`, the “activity change, negative = inhibition” value was -6.03% (inactive).
In the case of `CCN(CC)CCNC(=O)COc1ccc(OC)cc1`, the Potency entry is “inactive”.
Take `COc1ccc(CCN(C)CCCN2CCc3cc(OC)c(OC)cc3CC2=O)cc1OC`: the “activity change, negative = inhibition” value is 0.202% (inactive).
The same measure, in the same setting: next, `OC(C#CCN1CCCC1)(c1ccccc1)c1ccccc1`: -4.67% (inactive); `CC[N+](C)(CC)CCOC(=O)C(O)(c1ccccc1)C1CCCCC1` (stereo not given): -6.5% (inactive).
For the compound `NCc1ccccc1Sc1ccccc1CO`, the “activity change, negative = inhibition” value is -7.68% (inactive).
Regarding `CCCCCN=C(N)N/N=C/c1c[nH]c2ccc(OC)cc12`, the Potency result is “inactive”.
With `O=C(O)C(Cc1cc(I)c(O)c(I)c1)c1ccccc1` (stereo not given), the “activity change, negative = inhibition” value is -5.21% (inactive).
`CCCCCCCC/C=C\CCCCCCCCN`: the “activity change, negative = inhibition” value was -4.41% (inactive).
Consider `Cc1nc(-c2ccc(Cl)cc2)oc1COC(C)(C)C(=O)O`, for which the “activity change, negative = inhibition” value was -10% (inactive).
As to `CCCCCCCCOc1ccc(C(=O)c2ccccc2)c(O)c1`, the “activity change, negative = inhibition” value is -6.21% (inactive).
Same read-out and setting: next, `Cc1cccc(C)c1NC(=O)CN1CCCCCC1`: -8.59% (inactive).
With `c1ccc(CC2=NCCN2)cc1`, the Potency result is “inactive”.
Take `C#C[C@]1(O)CC[C@H]2[C@@H]3CCC4=Cc5oncc5C[C@]4(C)[C@H]3CC[C@@]21C`: the “activity change, negative = inhibition” value is -8.22% (inactive).
The same measure, in the same setting: next, `CC(C)CCCC(C)N` (stereo not given): -5.93% (inactive).
`CCN(CC)CCOC(=O)C1(c2ccccc2)CCCC1`: the “activity change, negative = inhibition” value is -5.17% (inactive).
With `CC1=C(C(=O)O)N2C(=O)[C@@H](NC(=O)[C@H](N)c3ccccc3)[C@H]2SC1`, the “activity change, negative = inhibition” value was 1.99% (inactive).
In the case of `NC(=O)C1(N2CCCCC2)CCN(CCCC(=O)c2ccc(F)cc2)CC1`, the “activity change, negative = inhibition” value was -5.5% (inactive).
Same read-out and setting: next, `CN(C)C(=O)Nc1ccc(Cl)c(Cl)c1`: 2.02% (inactive).
`CCCc1ncc(C[n+]2ccccc2C)c(N)n1`: the “activity change, negative = inhibition” value is 5.79% [at 54.9 µM] (inactive).
Same read-out and setting: next, `COc1ccc(CN(CCN(C)C)c2ncccn2)cc1`: -1.6% (inactive); `COc1cc([C@H]2Oc3cc([C@H]4Oc5cc(O)cc(O)c5C(=O)[C@@H]4O)ccc3O[C@@H]2CO)ccc1O`: -11.7% (inactive); `Clc1cccc(C(c2ccc3nc[nH]c3c2)n2ccnc2)c1` (stereo not given): -12.1% (inactive).
In the case of `O=C(Oc1cccc2cccnc12)c1ccccc1`, the “activity change, negative = inhibition” value is -5.6% (inactive).
Regarding `CCOC(=O)c1c(N)sc2c1CCN(Cc1ccccc1)C2`, the “activity change, negative = inhibition” value is -13.6% (inactive).
Take `O=C(CCCN1CC=C(n2c(=O)[nH]c3ccccc32)CC1)c1ccc(F)cc1`: the “activity change, negative = inhibition” value is 3.76% [at 54.9 µM] (inactive).
On to `COc1cc(C(=S)N2CCOCC2)ccc1O`, for which the “activity change, negative = inhibition” value was -7.7% (inactive).
The same measure, in the same setting: next, `Cc1ccc(O)c([C@H](CCN(C(C)C)C(C)C)c2ccccc2)c1`: -5.82% (inactive).
On to `NC(N)=NCc1cccc(I)c1`, for which the Potency entry was “inactive”.
For the compound `CCCCNC(=O)NS(=O)(=O)c1ccc(N)cc1`, the “activity change, negative = inhibition” value was -4.88% (inactive).
For `C[N+]12CCC(CC1)C(OC(=O)C(O)(c1ccccc1)c1ccccc1)C2` (stereo not given), the “activity change, negative = inhibition” value was -8.1% (inactive).
As for `Cc1ncc(CO)c(C=O)c1O`, the Potency entry is “inactive”.
Consider `COP(=O)(OC)OC(c1ccc(Cl)cc1)P(=O)(OC)OC` (stereo not given), for which the “activity change, negative = inhibition” value is -5.82% (inactive).
